# Compounds with a hit are over-represented: about 2.3% of the library has one in this group of screens.
# Calb FLC – C. albicans growth modulation with fluconazole; C. albicans CaCi-2 (fluconazole-resistant clinical isolate) + fluconazole, Alamar Blue growth, 48 h; growth inhibition, % (no concentration beside the values); 300,000 compounds, 0.57% hits; AID 1979;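 active = growth inhibition above about 58% in most replicates, limit read from the data, passing the limit was not always enough; inconclusive = exactly half the replicates above a set limit; inactive = most replicates below a set limit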;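 also: all wells also contain fluconazole at 8 µg/ml as a sub-toxic cotreatment; 0% = median of DMSO wells and 100% = median of geldanamycin control wells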
# IDE cell inh – inhibits human insulin-degrading enzyme in HEK cells; 320,000 compounds, 0.41% hits; P14735; FAbetaB cleavage, fluorescence polarization; inhibition, % at 5.59 µM;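 active = percent inhibition above the average of all tested compounds plus 3 SD, set per screening campaign, cut at about 16% in these data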;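 also: IDE supplied by intact live HEK cells; FP after avidin binding of uncleaved biotin substrate so inhibition keeps polarization high; 0% = DMSO wells and 100% = 60 µM reference IDE inhibitor Ii1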
# Rin1 Abl inh – blocks binding of human Rin1 to Abl | P00519+Q13671 | TR-FRET Rin1/Abl binding, biochemical | inhibition, % at 7.35 µM | 360,000 compounds, 0.4% hits | AID 588664; in the data active = inhibition above about 5%, passing the limit was not always enough
# TPT1 inh – inhibitors of Candida albicans tRNA 2'-phosphotransferase TPT1; recombinant caTPT1, FP RNA substrate dephosphorylation; inhibition, % at 5 µM; 300,000 compounds, 0.81% hits;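 active = inhibition above the mean of all tested compounds plus 3 SD, set per screening campaign, cut at about 24% in these data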;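 also: plate controls were DMSO alone for no effect and ferristatin control at 100 nM for full effect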
# IDE act – IDE (human) activation, cell-based. P14735. HEK cells, FAbeta-B cleavage, fluorescence polarization; 0% vehicle, 100% cell-free pure enzyme wells. activation, % at 5.96 µM. 340,000 compounds, 0.073% hits. AID 493087;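 active = activation above the mean of all tested compounds plus 3 SD, set per screening campaign, cut at about 17% in these data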
# Rpn11 block – Rpn11 (human) deubiquitinase inhibition; human 26S proteasome, Ub4-pepOG fluorescence polarization; 20S core pre-blocked with epoxomicin; 360,000 compounds, 0.59% hits; AID 588493; inhibition, % at 20 µM; O00487;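 active = inhibition at 20 µM, scaled to each plate's controls, above about 33%, limit read from the data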
# Target sequence (O00487 whole entry, looked up): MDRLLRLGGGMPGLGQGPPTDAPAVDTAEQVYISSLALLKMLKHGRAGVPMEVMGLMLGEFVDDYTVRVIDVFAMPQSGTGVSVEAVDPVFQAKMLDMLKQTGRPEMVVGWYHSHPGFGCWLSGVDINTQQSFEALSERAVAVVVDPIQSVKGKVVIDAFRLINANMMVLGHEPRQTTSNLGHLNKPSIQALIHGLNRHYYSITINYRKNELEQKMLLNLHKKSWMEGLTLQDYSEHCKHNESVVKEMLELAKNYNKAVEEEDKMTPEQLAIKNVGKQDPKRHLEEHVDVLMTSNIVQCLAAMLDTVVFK
# caTPT1 confirm – TPT1 (C. albicans) inhibition, confirmation; shares compounds with TPT1 inh; recombinant caTPT1, fluorescence polarization, RNase T1 coupled; inhibition, % at 5 µM; 2,400 compounds, 74% hits; AID 2149;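 active = inhibition above the primary screen limit, the mean inhibition of all tested compounds plus 3 SD, cut at about 25% in these data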
# RNase T1 counter – counter-screen for TPT1 inhibitors: inhibitors of Aspergillus oryzae RNase T1; shares compounds with TPT1 inh; inhibition, % at 5 µM; RNase T1 cleavage, fluorescence polarization, 1536-well; 2,400 compounds, 83% hits;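 active = inhibition above the solvent-only control well mean plus 3 SD, limit set per screening run, cut at about 23% in these data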;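 also: plate controls were DMSO wells with enzyme for no effect and wells without RNase T1 for full effect; inhibitors block cleavage so intact labeled substrate keeps polarization high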
# Target sequence (P00651 whole entry, looked up): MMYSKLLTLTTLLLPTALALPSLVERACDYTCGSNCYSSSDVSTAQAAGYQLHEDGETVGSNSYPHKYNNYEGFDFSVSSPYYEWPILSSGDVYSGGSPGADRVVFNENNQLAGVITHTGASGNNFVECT
# Starred values were filed as active, the others as inactive; ? = inconclusive; / = not tested or not shown.
SMILES,Calb FLC,IDE cell inh,Rin1 Abl inh,TPT1 inh,IDE act,Rpn11 block,caTPT1 confirm,RNase T1 counter
CCN(CC)C1=CC2=CC(=C(C#N)C#N)CCC2CC1 (configuration not stated),/,-20.1,-28.8,32.2*,44.4*,/,21.8,37.1*
O=C(SCc1c(O)c2ccccc2oc1=O)c1ccccc1,/,/,4.2,/,/,9.2,/,/
N#Cc1ccsc1NC(=O)c1cccc(-n2cnnn2)c1,18.2,-1.2,-1.4,47.7*,-3.6,/,51.4*,64.4*
Cc1ccccc1NC(=O)Cc1nnc(SCC(=O)NC2CCCCC2)n1C,-2.9,5.2,0.8,0.6,3.5,2.6,/,/
CN(C)c1ccc(/C=C(\NC(=O)c2ccccc2)C(=O)NCCN2CCOCC2)cc1,1.5,9.4,-2.3,28.5*,-1.9,18.1,17.4,22.6*
O=c1[nH]c(=S)[nH]cc1Oc1ccccc1,/,/,-0.8,/,-2.3,2.7,/,/
O=[N+]([O-])c1ccc(N/N=C\c2ccccc2OCc2ccccc2)cc1,-0.3,-3.7,1.3,85.3*,4.2,37.1,101.3*,107.8*
CNc1ccc(Br)cc(C(=O)/C=C/c2ccc(OC)cc2OC)c1=O,37.6,4.9,5.0,53.5*,1.0,-9.4,75.7*,83.7*
COc1ccc(CNC(=O)COC(=O)c2ccc(S(=O)(=O)N3CCOCC3)cc2)cc1,/,-0.8,-0.6,/,-0.9,0.6,/,/
COc1ccc(-n2nc3c(N4CCC(C(=O)N5CCC(C)CC5)CC4)nnc(C)c3c2C)cc1,68.1,0.0,-13.4,79.0*,-2.3,/,71.9*,81.1*
CCCc1cc2c(=O)n(NC(=O)c3nn(C)cc3[N+](=O)[O-])c(C)nc2s1,-5.3,7.8,-1.4,57.4*,1.8,-0.7,3.5,5.3
CCc1ccc(/C(C)=N/NC(=O)c2ccc(-n3cnnn3)cc2)cc1,/,5.1,1.2,/,0.5,-0.4,/,/
Cc1ccc(N/C=C/C(=O)c2sc(-c3ccccc3)nc2C)cc1,-10.1,0.5,1.7,38.8*,-2.0,37.6,37.8*,46.8*
O=c1oc2ccccc2c2oc3cc(O)c(O)cc3c12,68.2,-4.2,-3.1,-4.2,-2.9,0.6,/,/
COCCNC(=S)N/N=C/c1ccc(-c2ccc([N+](=O)[O-])cc2)o1,14.5,0.3,-2.1,46.9*,-3.5,/,50.5*,63.4*
CC(CC1C(C#N)=C(N)SC(N)=C1C#N)c1ccccc1 (configuration not stated),-2.6,6.4,-7.8,59.8*,-1.1,/,28.5*,38.0*
CCCNC(=O)Cn1c(=O)/c(=C\c2ccc(-c3cccc([N+](=O)[O-])c3)o2)s/c1=C\C(=O)C(C)(C)C,-4.6,-2.4,-2.4,50.3*,4.2,-38.6,-88.1,-57.7
COC(=O)CSCc1nc2ccccc2[nH]c1=O,1.7,11.6,4.9,64.4*,-2.3,33.8,61.0*,72.0*
CCOC(=O)c1ccc(NC(=O)CCNS(=O)(=O)c2cccs2)cc1,-6.7,1.0,4.4,-0.3,-3.7,5.6,/,/
COc1ccc(C(=O)Oc2c(CN3CCOCC3)cc(Cl)c3cccnc23)cc1OC,1.3,0.1,/,2.0,/,/,/,/
Cc1ccc(CCN2C(Nc3ccccc3)=NC[C@@H]2C)cc1,/,3.6,1.5,1.6,2.8,-17.5,/,/
Cn1c(=O)c2ncn(CC(=O)NCCOc3ccccc3)c2n(C)c1=O,-0.9,-1.4,1.4,0.0,-1.4,-7.1,/,/
O=C(Nc1ccc(S(=O)(=O)Nc2nccs2)cc1)c1ccc(=O)[nH]c1,-18.0,12.0,-1.3,35.6*,-0.5,26.2,37.4*,50.9*
O=c1cc[nH]c2cc(Cl)ccc12,5.2,0.9,2.0,-2.4,3.5,0.1,/,/
CCNc1ccc2noc3c2c1C(=O)c1ccccc1-3,20.3,-5.6,-28.2,-37.0,17.1,-156.4,/,/
SMILES,Calb FLC,IDE cell inh,Rin1 Abl inh,TPT1 inh,IDE act,Rpn11 block,caTPT1 confirm,RNase T1 counter
COc1ccc(OC)c(NS(=O)(=O)c2ccc3[nH]c(=O)[nH]c3c2)c1,/,/,-0.4,/,/,-1.2,/,/
C[C@@H]1CN([C@@H](C)CO)C(=O)c2cc(C3=CCCCC3)cnc2O[C@H]1CN(C)C(=O)Nc1cccc(F)c1,/,/,1.8,/,/,6.5,/,/
CN(C)c1ccc(/C=N/NC(=O)c2ccccc2)cc1,7.8,-1.0,-1.2,-0.3,-1.5,0.5,/,/
CN(C)c1ccc(/C=C(\NC(=O)c2ccccc2)C(=O)N/N=C/c2ccc(C(=O)O)cc2)cc1,14.3,13.5,-1.3,33.3*,-4.8,32.8,19.7,29.4*
COc1ccccc1C(=O)COC(=O)Cn1nc(C)c([N+](=O)[O-])c1C,7.7,-2.6,-0.1,-0.6,0.6,2.6,/,/
CC(NC(=O)/C(C#N)=C1\N=C(NC(=O)c2ccco2)c2ccccc21)c1ccccc1 (configuration not stated),9.9,9.3,-2.6,47.3*,/,25.7,23.9,31.3*
CCCCCCc1cc2cc(C(N)=O)c(=N)oc2cc1O,1.3,0.1,/,66.7*,/,/,7.6,22.3*
CCN(CC)c1ccc2cc(NC(=O)CCC(=O)O)c(=O)oc2c1,34.1,2.4,-3.2,-28.2,-1.5,-102.4,/,/
Cc1nnc(NNS(=O)(=O)c2ccc(Cl)cc2)[nH]c1=O,-11.5,-3.1,-2.7,3.8,6.3,-0.5,/,/
Cn1c(/C(C#N)=C/c2ccc(O)cc2)nc2ccccc21,0.7,-0.5,-1.8,6.3,-1.8,7.8,/,/
N/C(=N\NC(=O)c1cccs1)c1cc2ccccc2oc1=O,15.3,-2.3,-6.8,1.3,8.4,2.5,/,/
COc1ccc(S(=O)(=O)N2CCOCC2)cc1NC(=O)C1COc2ccccc2O1 (configuration not stated),-2.2,4.0,1.4,-4.4,4.4,-1.2,/,/
CCNc1ccc(Br)cc(C(=O)/C=C/c2c(Cl)cccc2Cl)c1=O,-7.7,3.2,1.8,70.3*,-5.0,54.0*,75.3*,84.2*
Cc1cc(/C=C2\SC(=S)NC2=O)c(C)n1-c1ccc(O)cc1,15.3,12.2,-1.2,94.7*,-6.0,/,108.4*,119.2*
CCNc1ccc(Br)cc(C(=O)/C=C/c2ccc(Cl)cc2)c1=O,-1.1,1.7,5.2,64.3*,-2.3,31.4,45.7*,70.6*
Cc1ccc(S(=O)(=O)N(CC(=O)Nc2ccccc2C(=O)O)c2ccccc2C)cc1,1.2,3.1,1.5,-1.8,5.2,-9.3,/,/
Cn1c(SCc2ccccc2)nnc1-c1c[nH]c2ccccc12,1.4,1.2,0.0,-0.8,3.5,-6.8,/,/
Cc1nc2nc(-c3ccc(Cl)cc3)cn2nc1C,2.6,7.0,3.5,6.7,3.1,6.2,/,/
COc1cc(-c2cc(=O)c3c(O)cc(O)cc3o2)ccc1O,-1.8,9.4,-2.6,-0.4,/,-4.8,/,/

# Screens deposited in PubChem by several laboratories.
